SUMO Mot1 rescue – inhibitors of SUMOylation pathway: yeast Mot1-301 growth rescue. growth rescue, % at 18.8 µM. S. cerevisiae Mot1-301 growth rescue, ATP luminescence, 38.5C; percent above DMSO median, 100 means doubled. hit rate 1% among 320,000. AID 2716;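 active = every valid replicate shows activation above 250% relative to neutral control wells; inactive = the rest, any valid replicate at or below 250%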
M18AAP inhibitor – blocks P. falciparum M18 aspartyl aminopeptidase. recombinant PfM18AAP, H-Glu-NHMec fluorogenic cleavage. inhibition, % at 7.35 µM. AID 1822. hit rate 1.2% among 290,000;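 active = inhibition above the campaign mean inhibition over all tested compounds plus 3 SD, cut at about 28% in these data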
ALR H2O2 inh – inhibitors of human sulfhydryl oxidase ALR; purified ALR, DTT oxidation, H2O2 HRP-luminol luminescence; hit rate 3.8% among 290,000; inhibition, % (test concentration not listed);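 active = mean replicate inhibition above about 79%, with every replicate also reaching it, limit read from the data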
Target sequence (P55789 whole entry, looked up): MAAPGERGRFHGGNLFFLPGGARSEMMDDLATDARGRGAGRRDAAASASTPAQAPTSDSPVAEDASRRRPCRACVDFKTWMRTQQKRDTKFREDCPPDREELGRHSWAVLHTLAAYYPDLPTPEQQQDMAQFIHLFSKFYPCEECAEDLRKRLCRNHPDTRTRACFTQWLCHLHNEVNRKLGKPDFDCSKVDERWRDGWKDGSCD
HIF act – HIF pathway transcriptional activation | hit rate 0.32% among 300,000 | activation, % at 7.5 µM (by protocol) | AID 1910 | U2OS HRE-luciferase reporter, luminescence; normalized: DMSO 0%, desferrioxamine 100%;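 active = mean activation of at least 10% of the iron chelator positive control signal, with at least half of replicates also reaching 10%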
Numbers stand for hits; - = inactive; . = not tested or not shown. An excerpt weighted towards active compounds, which were near 5.3% of everything screened.

SMILES	SUMO Mot1 rescue	M18AAP inhibitor	ALR H2O2 inh	HIF act
CCOC(=O)c1ccc(NC(=O)C(C)Sc2nc(O)c(-c3ccccc3)c(=O)[nH]2)cc1 (configuration not stated)	-	-	98.6	-
Cc1ccc(C)c(NC(=O)Cc2csc(-c3ccccc3)n2)c1	-	-	-	-
Cc1ncsc1CCC(=O)N1CCCC(Nc2ccc(C(C)C)cc2)C1 (configuration not stated)	-	-	85.9	-
CC1=C(C)CS(=O)N(c2ccc(S(N)(=O)=O)cc2)C1 (configuration not stated)	.	30	-	-
CCOC(=O)CSCc1nc(-c2ccc(Cl)cc2)oc1C	-	-	-	-
CC(=O)Oc1cc(O)c2c(=O)c(OC(C)=O)c(-c3ccc(OC(C)=O)c(OC(C)=O)c3)oc2c1	-	.	82.3	-
O=C(CCNC(=O)c1ccccc1)Nc1ccc(S(=O)(=O)Nc2ncccn2)cc1	-	.	-	.
CCN(CC(=O)Nc1c(F)cccc1F)C(=O)CCN1C(=O)C2CC=CCC2C1=O (configuration not stated)	-	.	-	-
Cc1noc(C)c1CSCC(=O)Nc1ccc(S(C)(=O)=O)cc1	-	.	-	.
Cc1nc2c(C(=O)N3CCOCC3)cnn2c(C)c1Cc1ccc(Cl)cc1	-	-	98.5	-
COc1ccc(-c2oc3cc(OC)c(O)c(OC)c3c(=O)c2OC)cc1O	-	-	100.0	-
CN(C)c1ccc(CN(C(=O)/C=C/c2ccco2)C2CCS(=O)(=O)C2)cc1 (configuration not stated)	-	-	86	-
Cc1cc(C(=O)Nc2ncn[nH]2)ccc1[N+](=O)[O-]	-	30	-	-
CCOC(=O)c1nn(-c2ccc3c(c2)OCO3)cc1O	-	-	94.4	-
O=C(CSC1=NCCS1)Nc1nc2c(s1)CCCC2	-	-	99	-
C/C(CC(=O)Nc1ccc(N(C)C)cc1)=N\NC(=O)c1ccc(Cl)cc1Cl	-	-	-	-
CCOC(=O)c1c(C)nc2ccc(C)cn12	-	-	-	-
Cc1c(Cl)cccc1-c1ccc(/C=N/n2cnnc2)o1	-	-	-	-
Nc1ccc(S(N)(=O)=O)cc1N	-	-	84	-
CC(C)(C)c1ccc(NC(=S)NCCc2ccccn2)cc1	-	-	97.9	-
CC(C)c1ccc(NC2CCCN(C(=O)c3cc(C(C)C)[nH]n3)C2)cc1 (configuration not stated)	.	-	.	-
CN(C)c1ccc(CN(C(=O)c2cccs2)C2CCS(=O)(=O)C2)cc1 (configuration not stated)	-	-	93	-
COc1cc2c(cc1OC)C(c1ccccc1)NC(C)(C)C2 (configuration not stated)	-	-	.	-
CSc1nc2nc(-c3ccccc3)cc(=O)n2[nH]1	-	-	-	-
COc1c(-c2ccc(O)cc2)oc2cc(O)cc(O)c2c1=O	-	.	97.6	.
SMILES	SUMO Mot1 rescue	M18AAP inhibitor	ALR H2O2 inh	HIF act
O=C(Cn1nc(-c2ccc(Cl)cc2)c2ccccc2c1=O)NCC1CCCO1 (configuration not stated)	333	-	-	-
O=C(NNC(=S)Nc1ccc(Cl)c(Cl)c1)c1ccccn1	-	-	-	59.8
O=C(Nc1c(F)c(F)c(F)c(F)c1F)NC1CCCCC1	699	-	-	-
O=C(COc1ccccc1)N(Cc1nnc(-c2ccccc2Cl)o1)C1CC1	-	.	-	-
Cc1cccc(-c2nc(CS(=O)CC(=O)NC3CCCCC3)c(C)o2)c1 (configuration not stated)	-	-	99	-
Nc1cc2c([N+](=O)[O-])cccc2o1	-	-	85	-
CC[C@H](C)[C@@H](C(=O)NCCCCCCCCCCC(=O)N1CCN(C(=O)OC(C)(C)C)CC1)n1cc(CCCCCNC(=O)OC(C)(C)C)nn1	-	.	-	.
CCCC(=O)NC(=S)Nc1cccc2c(O)cccc12	-	-	90.9	-
N#C/C(=C\c1ccccc1OCC(=O)O)c1nc2ccccc2[nH]1	-	-	98	-
COc1ccc(NS(=O)(=O)c2cccc(C(=O)NN=Cc3ccc(O)c(OC)c3)c2)cc1	-	.	-	.
Cc1ccc(-c2nc(CS(=O)CC(=O)NCc3ccc(Cl)cc3)c(C)o2)cc1 (configuration not stated)	-	-	-	-
COc1cccc(-c2nc(CS(=O)CC(=O)NC(C)CCc3ccccc3)c(C)o2)c1 (configuration not stated)	-	-	98	-
CCOC(=O)N1CCN(c2c(NCCN(C)Cc3ccccc3)c(=O)c2=O)CC1	-	-	-	.
COc1ccc(C(CNCC(O)COc2c(C)ccc(C)c2C)N(C)C)cc1 (configuration not stated)	-	-	.	-
Nc1cccc(C(=O)NCCNC(=O)c2cccc(N)c2)c1	-	-	-	-
CC(=O)/C=C(\C)Nc1ccccc1O	-	29	-	-
CCOC(=O)c1nn(-c2ccccc2C)c(=O)c2c(N)scc12	-	-	-	-
Cc1cc(NCC(c2ccccc2)c2ccccc2)n2ncnc2n1	-	-	-	-
Cn1nc(-c2ccccc2)cc1NC(=O)C1CCCCC1	-	-	-	-
COc1cccc(NC(=O)C2CCN(S(=O)(=O)c3ccc4[nH]c(=O)ccc4c3)CC2)c1	-	-	-	-
CC(C)(C)OC(=O)NN=C(c1ccc(O)cc1)c1ccc(O)cc1	-	-	82	-
COc1ccc(N2CCN(CCNC(=O)C3CCN(S(=O)(=O)c4cccs4)CC3)CC2)cc1	-	-	-	-
O=C1[C@@H]2C(c3ccc(F)cc3)=NO[C@@H]2C(=O)N1Cc1ccccc1	-	-	-	-
CC(=O)Oc1ccc(NC(=O)Cc2ccccc2)cc1	-	-	-	-
O=C(CCN1c2ccccc2Sc2ccccc21)OCC(=O)N1CCN(C(=O)c2ccco2)CC1	-	-	91.5	-
SMILES	SUMO Mot1 rescue	M18AAP inhibitor	ALR H2O2 inh	HIF act
CCNC(=S)/N=C(/Nc1ccc(OC)cc1)Nc1nc(C)cc(C)n1	-	-	-	-
Cc1nnc(SCC(=O)Nc2cccc(C(F)(F)F)c2)[nH]c1=O	-	-	98	-
O=C(COC(=O)c1ccc(Cl)nc1)NCCC1=CCCCC1	-	-	88	-
Nc1cccc(-c2nc3ccccc3[nH]2)c1	-	-	-	-
CCn1c(N)c(C(=O)NCCCOC)sc1=S	-	-	99	-
CCN(c1ccc(NC(=O)CSc2nnc3nc(C)cc(C)n23)cc1)C(C)C	-	-	98.9	-
O=C(c1cncc(Br)c1)N1CCN(S(=O)(=O)c2ccc(Cl)cc2)CC1	306	-	-	-
O=C(CSc1nc2[nH]ncc2c(=O)n1-c1ccccc1)NCCc1ccccc1	-	-	-	-
O=C(CO/N=C/c1cccc([N+](=O)[O-])c1)Nc1ccc2ccccc2c1	338	-	-	-
CCOC(=O)N1CCN(C(=O)COC(=O)CN(C)S(=O)(=O)c2ccc(NC(C)=O)cc2)CC1	-	-	-	-
COC(=O)c1cc(F)c(-n2cncn2)c(F)c1	-	-	-	-
CCSCc1nnc(SCC(=O)Nc2cccc(SC)c2)n1C	-	-	98.3	-
Cc1ccc(N=c2sc(C)c(C)n2C)cc1	-	-	99	-
Cc1ccc(NC(=O)CSc2ncn[nH]2)c([N+](=O)[O-])c1	-	.	.	.
Cc1[nH]n2c(=O)cc(-c3ccc([N+](=O)[O-])cc3)nc2c1-c1ccccc1	-	-	89	-
CC(=O)Nc1cccc(NC(=O)CSc2nnc(NC(=O)C3CC3)s2)c1	-	-	-	-
Cc1c(O)ccc(/C=N/Nc2nc(-c3cccnc3)nc3ccccc23)c1O	-	29	-	-
COc1ccc(N/N=C(/C(C)=O)N2CCCc3ccccc32)cc1	-	-	95.9	-
CCn1c(SC)nnc1C1CCN(CC(=O)Nc2ccccc2N2CCOCC2)CC1	-	-	.	-
